Laboratory results from ChEMBL document CHEMBL3988442, “University of Dundee, Small-Polar-MMV Screening Library” (2021).
Hit rate of the full screen: of about 48,000 compounds, about 13,000 (27%) showed an effect of 50% or more. This is one part of the list.

Each compound was assayed on Wolbachia pipientis (assay: Anti-Wolbachia Cell-Based Screen). Settings: 5 µM.
Format: functional
Design: scale not given: in the data most compounds retested in dose-response had high values

| Structure (SMILES) | Percent Effect [%] |
| --- | --- |
| CCSC1(CNc2ncc(Br)cn2)CCOCC1 | -0.7161 |
| Cc1noc([C@@H]2C[C@@H]3CCN(c4nnc(C)s4)C[C@H]3O2)n1.O=C(O)C(F)(F)F | 122.4 |
| COCc1ccccc1C(=O)N1CCn2c(nnc2C(C)C)C1 | 6.004 |
| Cc1cn(Cc2ccccc2)nc1N | 112.8 |
| O=C(c1n[nH]c(=O)c2ccccc12)N1CCC(O)(CN2CCOCC2)C1 (stereo not given) | 88.42 |
| O=C(c1cccnc1)N1CCN2C(=O)N(Cc3ccc(F)cc3)C[C@H]2C1 | 2.014 |
| O=C(NC1CC1)[C@H]1C[C@H]2OCC[C@H]2N(Cc2ccc(F)cc2)C1.O=C(O)C(F)(F)F | -3.794 |
| O=S(=O)(NCCn1cc(C2CCOC2)nn1)c1ccc(Cl)cc1 (stereo not given) | 2.449 |
| Cc1cc(=O)n2ncnc2n1CC(O)c1ccccc1F (stereo not given) | -9.153 |
| Cn1ncnc1CNC1CCc2cc(Cl)ccc21 (stereo not given) | -6.658 |
| COCCN1CCN(C(=O)c2ccc(C)cc2F)[C@H]2CS(=O)(=O)C[C@H]21 | 8.657 |
| CCc1nnc2n1CCN(C(=O)c1cc3ccc(C)cc3[nH]1)C2 | 95.03 |
| Cc1cc(S(=O)(=O)N2CCCc3cc(F)cc(F)c32)sc1C(=O)O | 6.843 |
| O=c1n(Cc2cccc(F)c2)nc2ncccn12 | 124.9 |
| CC(=O)N1CCC2(CCCN(C(=O)CCN3CCCCC3)C2)C1 (stereo not given) | -26.8 |
| CC(C)N1CCCC2(CCN(C(=O)CCCn3ccnc3)C2)C1=O (stereo not given) | -2.08 |
| CCOc1cccc2c1OCC(C(=O)NS(=O)(=O)Cc1ccccc1)=C2 | -3.971 |
| Cc1ccccc1CS(=O)(=O)Cc1nc(C2CC2)no1 | -6.253 |
| O=C1CC(c2ccc(C(=O)O)cc2)c2ncn(-c3cccc(F)c3)c2N1 (stereo not given) | 4.592 |
| CCN(Cc1cnn(C)c1)S(=O)(=O)c1ccc(NC(C)=O)cc1 | -1.303 |
| COc1ccc(CN2CCCCC2c2n[nH]cc2-c2cc(C)no2)cc1.Cl (stereo not given) | 84.19 |
| CC1CCCCN1c1nc2c(c(=O)[nH]1)CCN(Cc1ccccn1)C2 (stereo not given) | 67.76 |
| Cn1c(CN2CCCCCC2)cc(=O)c(O)c1CN1CCCC1 | 177.4 |
| CCOCc1nc2c(c(N(C)Cc3nonc3C)n1)CCNCC2 | 2.534 |
| CCCc1noc(C(C)N2CCN(c3ccc(C#N)cn3)CC2)n1 (stereo not given) | 130.1 |
| CCNS(=O)(=O)c1ccc(C)c(C(=O)N(C)Cc2ccccc2C)c1 | -10.61 |
| COCc1cncc2c1CCN(C(=O)c1ccsc1)C2 | -1.861 |
| Nc1cc2c(nn1)CCN(C(=O)c1csc(-c3cccs3)n1)C2 | -8.113 |
| Cn1ncc2c(NCC3CCS(=O)(=O)C3)nc(C3CCCC3)nc21 (stereo not given) | -5.604 |
| c1ccc(C(CC2CN(Cc3c[nH]cn3)CCO2)c2ccccc2)cc1 (stereo not given) | 106.4 |
